hNpr1 antagonist: human Npr1 receptor antagonism; Potency, µM (titrated, usually from 46.3 µM), usual class: inhibitors; AID 1347048; actives 1.6% (n = 76,000); HEK293 hNpr1 GloSensor cGMP, ANP-stimulated luminescence; calls by dose curve; also: nearly all actives have a fitted effect of over 60% in size
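Compound pre-incubated 30 min at room temperature on GloSensor-loaded HEK293 cells stably carrying hNpr1 and the pGS-40F cGMP biosensor. Stimulation uses hNppA at 0.1 nM final; luminescence is taken at baseline and 20 min post-agonist.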
NIH3T3 tox: kills NIH 3T3 cells; AID 1345082; Potency, µM (top dose mostly 96.7 µM), most hits filed as inhibitors; actives 4.3% (n = 94,000); NIH 3T3 viability, CellTiter-Glo ATP luminescence, 48-72 h; also: nearly all actives have a fitted effect of over 55% in size
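Cytotoxicity was measured by CellTiter-Glo ATP luminescence after 48 or 72 h compound exposure at 37 °C. Mouse NIH 3T3 fibroblasts were seeded at 400 cells/well and dosed by 23 nL pin transfer.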
Luciferase inh: inhibitors of firefly (Photinus pyralis) luciferase; purified P. pyralis luciferase, luminescence, biochemical; Potency, µM (titrated, usually from 115 µM), actives largely listed as inhibitors; AID 1347043; P08659; actives 2.5% (n = 76,000); also: nearly all actives have a fitted effect of over 65% in size
Target sequence (P08659 whole entry, looked up): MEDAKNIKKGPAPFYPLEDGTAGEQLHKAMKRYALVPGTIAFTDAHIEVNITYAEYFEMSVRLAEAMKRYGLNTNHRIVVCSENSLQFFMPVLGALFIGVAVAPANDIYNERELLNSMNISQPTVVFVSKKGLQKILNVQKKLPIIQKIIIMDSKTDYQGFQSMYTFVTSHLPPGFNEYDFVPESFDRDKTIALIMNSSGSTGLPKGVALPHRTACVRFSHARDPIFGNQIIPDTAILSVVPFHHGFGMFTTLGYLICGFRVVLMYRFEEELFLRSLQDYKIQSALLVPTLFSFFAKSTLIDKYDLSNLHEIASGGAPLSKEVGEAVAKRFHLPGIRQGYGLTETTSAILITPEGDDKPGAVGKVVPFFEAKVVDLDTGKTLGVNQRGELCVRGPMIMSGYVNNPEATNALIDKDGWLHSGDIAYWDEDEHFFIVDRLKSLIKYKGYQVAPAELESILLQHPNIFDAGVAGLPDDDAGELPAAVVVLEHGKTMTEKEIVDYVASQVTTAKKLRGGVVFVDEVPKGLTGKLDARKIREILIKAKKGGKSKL
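Biochemical qHTS: compound (6-point titration) added to 10uM D-luciferin plus 10uM ATP in Tris acetate pH 7.5 buffer with Mg, Tween-20 and BSA, then purified enzyme at 10nM; light output imaged.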
HEK cytotox: cytotoxic compounds in HEK 293 cells; Potency, µM (top dose mostly 115 µM), actives largely listed as inhibitors; actives 6.6% (n = 94,000); AID 1345083; HEK 293 viability, ATP luminescence (CellTiter-Glo), 48-72 h; also: nearly all actives have a fitted effect of over 60% in size
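HEK 293 cells seeded at 250 cells/well were exposed to compound for 48 or 72 hr at 37 degree Celsius. Viability taken as ATP content by CellTiter-Glo luminescence.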
Numbers stand for hits; ! = a repeat was not active. In the library only some 11% were active in any assay of this set; here they are far more common. Unless noted, calls follow the shape of the dose curve; as a rule, active = well fitted curve in the direction sought with a large enough effect; inconclusive = small, poorly fitted or top-dose-only effect, or another doubt; inactive = no such curve, though single readings can be large; an effect the other way counts as inactive or inconclusive.

COCCCn1c(=O)c(C(=O)N2CCC(Cc3ccccc3)CC2)nc2cccnc21 was read as NIH3T3 tox inactive and HEK cytotox inconclusive.
Screening Cc1nnc(-c2cc(-c3cccnc3)ccn2)n1CCN1CCOCC1 returned hNpr1 antagonist inactive, NIH3T3 tox inconclusive, Luciferase inh inactive and HEK cytotox inactive.
For O=C(NCc1ccccc1)[C@H]1CN(Cc2ccccc2)C[C@H]1C(=O)O the results were hNpr1 antagonist inactive, NIH3T3 tox inactive, Luciferase inh inactive and HEK cytotox inactive.
Cc1ccc(C(=O)N2CCC3(CNc4ccccc4[S+](=O)([O-])N3)C2)cc1 (configuration not stated) was read as hNpr1 antagonist inactive, NIH3T3 tox inconclusive, Luciferase inh inactive and HEK cytotox inconclusive.
Screening O=C(c1cccc(O)c1)N1CC(CNc2ccccc2)C2(C1)CN(c1ccccc1)C2 (configuration not stated) returned hNpr1 antagonist inactive, NIH3T3 tox 50µM, Luciferase inh inactive and HEK cytotox 63µM.
Cc1ccccc1C(=O)N1CCC2(C1)C(=O)N(CCc1ccccc1)c1ccccc12 (configuration not stated) was read as hNpr1 antagonist inactive, NIH3T3 tox inconclusive, Luciferase inh inactive and HEK cytotox 40µM!.
O=C(c1ccc(C(F)(F)F)cc1)N1CCN(C(=O)c2nc3cccnc3n(CCc3ccccc3)c2=O)CC1 was read as NIH3T3 tox inconclusive and HEK cytotox 44.7µM.
Screening Cc1ccc(S(=O)(=O)N(C)C2CCCc3ccccc32)cc1 (configuration not stated) returned hNpr1 antagonist inactive, NIH3T3 tox inconclusive, Luciferase inh inactive and HEK cytotox 89.1µM.
Screening Fc1ccc(-c2ccc3ncc(Nc4ccncc4)n3n2)cc1 returned hNpr1 antagonist inactive, NIH3T3 tox inconclusive, Luciferase inh inactive and HEK cytotox 100µM.
For CNc1cc(C)nc(N2CCN(Cc3ccc(C)cc3)C(CCO)C2)n1 (configuration not stated) the results were hNpr1 antagonist inactive, NIH3T3 tox inconclusive, Luciferase inh inactive and HEK cytotox inconclusive.
`FC1CCN(Cc2cn(Cc3ccccc3)nc2-c2cc3ccccc3o2)CC1` gave hNpr1 antagonist inactive, NIH3T3 tox inconclusive, Luciferase inh inactive and HEK cytotox 32µM.
`CN(Cc1ccccc1)C(=O)c1ccc2c(c1)NC(C)(CNCc1ccccc1)CO2` (configuration not stated) gave hNpr1 antagonist inactive, NIH3T3 tox 89.1µM, Luciferase inh inactive and HEK cytotox inconclusive.
CC(C)(C)OC(=O)N1CCCC(n2c(=O)[nH]c3cccnc32)C1 (configuration not stated) was read as hNpr1 antagonist inactive, NIH3T3 tox inactive, Luciferase inh inactive and HEK cytotox inactive.
For O=C(CCc1nc2ccccc2[nH]1)N1CCCC(Cc2noc(-c3ccccc3)n2)C1 (configuration not stated) the results were hNpr1 antagonist inconclusive, NIH3T3 tox inconclusive, Luciferase inh inactive and HEK cytotox 22µM.
CCc1ccc(-c2nc(C3CC(=O)N(c4ccc(OC)cc4)C3)no2)cc1 (configuration not stated) was read as hNpr1 antagonist inactive, NIH3T3 tox inconclusive, Luciferase inh inactive and HEK cytotox inconclusive.
C=CCN1C[C@@H]2C[C@@H](C(=O)NC)N(C(=O)CCc3ccccc3)c3cccc(c32)C1=O was read as NIH3T3 tox inconclusive and HEK cytotox inactive.
Screening CSCCNC(=O)C1CCCN1c1nccc(Nc2ccc(C)cc2)n1 (configuration not stated) returned NIH3T3 tox inactive and HEK cytotox 79µM.
CC(C)NC(=O)c1ccc2oc(-c3ccccn3)nc2c1 was read as NIH3T3 tox inactive and HEK cytotox inconclusive.
`COc1ccc(-n2nc3n(c2=O)CCN(C(=O)c2ccccc2)C3)cc1` gave NIH3T3 tox inactive and HEK cytotox inactive.
`O=C1c2cnc(-c3ccc(CO)cc3)nc2OCCN1Cc1ccc(F)cc1F` gave hNpr1 antagonist inactive, NIH3T3 tox inconclusive, Luciferase inh inconclusive and HEK cytotox 89µM.
For Cc1cnc(C)c(-c2cc(O)c3c(c2)CN(C(=O)c2ccncn2)CCO3)n1 the results were hNpr1 antagonist inactive, NIH3T3 tox inactive, Luciferase inh inactive and HEK cytotox inactive.
Screening CC1(C(=O)NCC2CCCO2)CCc2cnc(NCc3ccccc3)nc21 (configuration not stated) returned hNpr1 antagonist inactive, NIH3T3 tox 50µM, Luciferase inh inactive and HEK cytotox inactive.
For O=C(NCc1ccc(F)c(F)c1)c1ccc2nc(-c3cccnc3)oc2c1 the results were NIH3T3 tox inactive and HEK cytotox inconclusive.
Screening CN(C(=O)c1cc2ccccc2oc1=O)C1CCCN(CCCc2ccccc2)C1 (configuration not stated) returned hNpr1 antagonist inactive, NIH3T3 tox 40µM, Luciferase inh inactive and HEK cytotox inconclusive.
For COc1ccccc1CC(=O)Nc1cnc(-c2cccc(Cl)c2)nc1 the results were hNpr1 antagonist inactive, NIH3T3 tox inconclusive, Luciferase inh 13µM and HEK cytotox inconclusive.
COc1ccc(-c2cc(N3CCCC(NC(=O)c4ccc(F)c(F)c4)C3)n[nH]2)cc1 (configuration not stated) was read as hNpr1 antagonist inactive, NIH3T3 tox inconclusive, Luciferase inh inconclusive and HEK cytotox inconclusive.
`COc1ccc(-c2noc([C@@H]3CCCN3C(=O)Cc3ccccc3OC)n2)cc1` gave hNpr1 antagonist inactive, NIH3T3 tox inactive, Luciferase inh inactive and HEK cytotox inconclusive.
`COc1ccccc1-c1cccc(CN2CCCC(C(=O)N3CCN(Cc4ccccc4)CC3)C2)c1` (configuration not stated) gave NIH3T3 tox 35µM and HEK cytotox 40µM.
Screening Cn1ncc2c(C(=O)Nc3cccc(C(F)(F)F)c3)cc(-c3ccc(C(F)(F)F)cc3)nc21 returned NIH3T3 tox 7.94µM and HEK cytotox 11.2µM.
Screening CN(C)S(=O)(=O)N1CCOC(c2ccc(Cl)c(Cl)c2)C1 (configuration not stated) returned hNpr1 antagonist inactive, NIH3T3 tox inconclusive, Luciferase inh inactive and HEK cytotox inconclusive.
`CC(C)CC(=O)N1CCOCC12CCN(CCCc1ccccc1)CC2` gave hNpr1 antagonist inactive, NIH3T3 tox inconclusive, Luciferase inh inactive and HEK cytotox inconclusive.
O=C(Cc1ccc(Cl)cc1)NC1CCN(c2cc(C(F)(F)F)ncn2)CC1 was read as hNpr1 antagonist inconclusive, NIH3T3 tox inactive, Luciferase inh inactive and HEK cytotox inconclusive.
CN1CCC(N[C@H]2C[C@@H](Cc3cc(C(C)(C)C)on3)C2(C)C)CC1 was read as hNpr1 antagonist inactive, NIH3T3 tox 50.1µM, Luciferase inh inactive and HEK cytotox 28.2µM.
`CCCCNC(=O)C1CCN(C(=O)c2ncn3c2COC(c2ccc(F)cc2)C3)CC1` (configuration not stated) gave hNpr1 antagonist inactive, NIH3T3 tox inactive, Luciferase inh 40µM and HEK cytotox inactive.
For CCOc1cccc(CN2CC(Oc3ccc(-c4noc(COC)n4)cc3)C2)c1 the results were hNpr1 antagonist inconclusive, NIH3T3 tox inconclusive, Luciferase inh inactive and HEK cytotox inconclusive.
`Cc1nn(-c2ccc(C(F)(F)F)cc2)c(C)c1[C@@H]1C=C[C@@H](NC(=O)CC(C)(C)CC(=O)O)C1` gave hNpr1 antagonist inactive, NIH3T3 tox inconclusive, Luciferase inh inactive and HEK cytotox inactive.
`COc1cccc(CN2CC(Oc3ccccc3C(=O)NCc3ccccc3)C2)c1` gave hNpr1 antagonist inactive, NIH3T3 tox 35µM, Luciferase inh inactive and HEK cytotox 40µM.
`O=C(NC1CCN(Cc2cccc(-c3ccc(F)cc3F)c2)CC1)C1CCCC1` gave NIH3T3 tox inactive and HEK cytotox inactive.
